# Legend:
# Experiment in all cases: DAPPL (digital affinity profiling via proximity ligation, sequencing); 10 mM Tris-HCl pH 7.5, 50 mM NaCl, 1 mM DTT, 4% glycerol, room temperature, 30 min; GST-TFs on glutathione beads, 16-mer random dsDNA library, 0.1% formaldehyde crosslink after washing; high values mean tight binding
# Conditions in all cases: protein: recombinant; tags: N-terminal GST; dsDNA, one strand shown
# [1] = target: T1, ELK1 (Homo sapiens, UniProt P19419 1-428)
# T1 sequence: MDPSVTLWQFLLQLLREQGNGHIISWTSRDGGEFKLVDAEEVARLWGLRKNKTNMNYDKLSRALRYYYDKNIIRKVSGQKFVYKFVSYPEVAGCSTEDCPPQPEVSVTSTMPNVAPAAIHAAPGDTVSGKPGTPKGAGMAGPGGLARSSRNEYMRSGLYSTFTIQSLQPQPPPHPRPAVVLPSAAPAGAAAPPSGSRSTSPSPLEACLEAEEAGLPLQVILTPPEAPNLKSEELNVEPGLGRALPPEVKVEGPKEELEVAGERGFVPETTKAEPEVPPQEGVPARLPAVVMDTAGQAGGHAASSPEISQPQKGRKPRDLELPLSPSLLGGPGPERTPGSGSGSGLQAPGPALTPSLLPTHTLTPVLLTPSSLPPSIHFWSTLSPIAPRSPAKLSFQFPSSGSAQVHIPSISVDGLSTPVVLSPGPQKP
# Method in brief: (§1)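 Yeast served to express human transcription factors as GST fusions, which were then captured on glutathione beads and labelled with DNA barcodes. Pooled with a tag-only sample, they were incubated with 200 nmole of a 16-mer random double-stranded DNA library for 30 min at room temperature in Tris/NaCl/DTT/glycerol buffer, washed, crosslinked with 0.1% formaldehyde, ligated by proximity, amplified by PCR and sequenced. Dividing each hexamer's read frequency for a factor by its frequency for the tag-only sample gives the binding signal.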
# [2] = target: T2, GABPA (Homo sapiens, UniProt Q06546 1-454)
# T2 sequence: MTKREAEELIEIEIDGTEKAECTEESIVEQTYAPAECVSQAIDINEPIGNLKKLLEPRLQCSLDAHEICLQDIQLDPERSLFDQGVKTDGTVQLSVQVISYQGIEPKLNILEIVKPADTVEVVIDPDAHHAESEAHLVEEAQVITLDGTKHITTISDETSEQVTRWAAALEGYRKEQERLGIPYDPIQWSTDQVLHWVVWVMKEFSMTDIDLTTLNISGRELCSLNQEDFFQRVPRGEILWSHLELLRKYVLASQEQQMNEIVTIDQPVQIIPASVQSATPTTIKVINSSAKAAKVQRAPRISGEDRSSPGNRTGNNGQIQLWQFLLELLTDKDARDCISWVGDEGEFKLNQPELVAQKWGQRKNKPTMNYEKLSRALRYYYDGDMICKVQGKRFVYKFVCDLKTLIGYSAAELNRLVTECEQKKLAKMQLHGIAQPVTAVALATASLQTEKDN
# Method in brief: as §1
# [3] = target: T3, ERG (Homo sapiens, UniProt P11308 1-479)
# T3 sequence: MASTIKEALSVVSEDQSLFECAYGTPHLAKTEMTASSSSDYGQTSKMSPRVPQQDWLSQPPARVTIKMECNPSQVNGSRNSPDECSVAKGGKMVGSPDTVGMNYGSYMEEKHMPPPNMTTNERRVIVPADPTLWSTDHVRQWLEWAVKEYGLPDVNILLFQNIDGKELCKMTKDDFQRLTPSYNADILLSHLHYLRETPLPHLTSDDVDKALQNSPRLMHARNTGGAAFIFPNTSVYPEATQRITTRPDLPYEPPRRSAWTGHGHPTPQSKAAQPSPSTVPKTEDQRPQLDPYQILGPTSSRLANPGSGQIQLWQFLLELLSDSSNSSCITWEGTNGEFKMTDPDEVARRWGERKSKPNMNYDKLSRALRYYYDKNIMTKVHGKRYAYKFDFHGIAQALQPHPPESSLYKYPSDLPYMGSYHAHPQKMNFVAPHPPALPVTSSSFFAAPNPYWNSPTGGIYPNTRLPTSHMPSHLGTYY
# Method in brief: as §1
# [4] = target: ELF1 (Homo sapiens, UniProt P32519 1-619)
# Method in brief: as §1
# [5] = target: T4, EHF (Homo sapiens, UniProt Q9NZC4 1-300)
# T4 sequence: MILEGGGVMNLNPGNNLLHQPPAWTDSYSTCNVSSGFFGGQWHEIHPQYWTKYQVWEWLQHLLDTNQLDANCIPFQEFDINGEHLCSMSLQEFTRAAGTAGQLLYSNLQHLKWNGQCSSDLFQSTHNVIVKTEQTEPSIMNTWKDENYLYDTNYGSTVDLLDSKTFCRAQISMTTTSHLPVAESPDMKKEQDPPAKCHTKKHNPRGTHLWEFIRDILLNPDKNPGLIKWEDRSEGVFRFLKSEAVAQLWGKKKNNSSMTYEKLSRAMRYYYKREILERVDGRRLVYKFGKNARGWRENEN
# Method in brief: as §1
# [6] = target: SPI1 (Homo sapiens, UniProt P17947 1-270)
# Method in brief: as §1
# [7] = target: SPIB (Homo sapiens, UniProt Q01892 1-262)
# Method in brief: as §1
# [8] = target: T5, ELK3 (Homo sapiens, UniProt P41970 1-407)
# T5 sequence: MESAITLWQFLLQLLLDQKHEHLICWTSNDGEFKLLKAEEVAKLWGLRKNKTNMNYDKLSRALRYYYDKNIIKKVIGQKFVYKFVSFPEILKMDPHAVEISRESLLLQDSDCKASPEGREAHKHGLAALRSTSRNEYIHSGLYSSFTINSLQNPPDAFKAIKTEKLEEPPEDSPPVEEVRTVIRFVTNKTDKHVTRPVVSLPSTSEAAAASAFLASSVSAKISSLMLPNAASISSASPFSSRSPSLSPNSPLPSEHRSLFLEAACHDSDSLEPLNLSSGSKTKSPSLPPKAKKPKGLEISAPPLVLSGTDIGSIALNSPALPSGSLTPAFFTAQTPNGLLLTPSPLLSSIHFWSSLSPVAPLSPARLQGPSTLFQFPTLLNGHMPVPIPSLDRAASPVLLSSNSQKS
# Method in brief: as §1
# [9] = target: T6, SPIC (Homo sapiens, UniProt Q8N5J4 1-248)
# T6 sequence: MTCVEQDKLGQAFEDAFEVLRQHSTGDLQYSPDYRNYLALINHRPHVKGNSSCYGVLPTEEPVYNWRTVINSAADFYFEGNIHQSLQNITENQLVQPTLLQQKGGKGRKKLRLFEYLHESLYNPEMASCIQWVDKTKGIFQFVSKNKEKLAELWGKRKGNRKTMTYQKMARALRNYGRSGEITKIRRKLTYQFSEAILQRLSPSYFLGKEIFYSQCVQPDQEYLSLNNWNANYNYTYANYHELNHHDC
# Method in brief: as §1
# [10] = target: ELF4 (Homo sapiens, UniProt Q99607 1-663)
# Method in brief: as §1
# [11] = target: T7, ETV2 (Homo sapiens, UniProt O00321 1-342)
# T7 sequence: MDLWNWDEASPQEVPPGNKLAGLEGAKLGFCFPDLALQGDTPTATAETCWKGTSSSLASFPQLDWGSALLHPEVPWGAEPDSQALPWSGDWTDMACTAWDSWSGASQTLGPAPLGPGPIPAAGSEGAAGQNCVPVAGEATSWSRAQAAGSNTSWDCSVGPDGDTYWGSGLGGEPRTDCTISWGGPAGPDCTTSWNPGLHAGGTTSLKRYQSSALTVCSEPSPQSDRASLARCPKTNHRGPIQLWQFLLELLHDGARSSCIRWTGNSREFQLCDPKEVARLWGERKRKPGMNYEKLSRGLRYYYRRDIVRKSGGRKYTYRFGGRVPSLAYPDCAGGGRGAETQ
# Method in brief: as §1
# [12] = target: T8, ELF3 (Homo sapiens, UniProt P78545 1-371)
# T8 sequence: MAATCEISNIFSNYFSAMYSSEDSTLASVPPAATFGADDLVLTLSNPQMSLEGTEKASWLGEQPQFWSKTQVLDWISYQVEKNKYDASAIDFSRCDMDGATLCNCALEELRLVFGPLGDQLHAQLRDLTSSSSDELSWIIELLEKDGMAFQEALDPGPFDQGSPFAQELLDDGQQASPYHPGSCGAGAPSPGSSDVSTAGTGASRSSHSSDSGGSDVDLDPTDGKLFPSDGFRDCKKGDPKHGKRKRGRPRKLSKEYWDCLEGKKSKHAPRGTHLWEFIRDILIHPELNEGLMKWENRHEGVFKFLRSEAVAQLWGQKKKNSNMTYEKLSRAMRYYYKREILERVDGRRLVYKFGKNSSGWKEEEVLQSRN
# Method in brief: as §1
# [13] = target: ETV1 (Homo sapiens, UniProt P50549 1-477)
# Method in brief: as §1
# [14] = target: T9, ERF (Homo sapiens, UniProt P50548 1-548)
# T9 sequence: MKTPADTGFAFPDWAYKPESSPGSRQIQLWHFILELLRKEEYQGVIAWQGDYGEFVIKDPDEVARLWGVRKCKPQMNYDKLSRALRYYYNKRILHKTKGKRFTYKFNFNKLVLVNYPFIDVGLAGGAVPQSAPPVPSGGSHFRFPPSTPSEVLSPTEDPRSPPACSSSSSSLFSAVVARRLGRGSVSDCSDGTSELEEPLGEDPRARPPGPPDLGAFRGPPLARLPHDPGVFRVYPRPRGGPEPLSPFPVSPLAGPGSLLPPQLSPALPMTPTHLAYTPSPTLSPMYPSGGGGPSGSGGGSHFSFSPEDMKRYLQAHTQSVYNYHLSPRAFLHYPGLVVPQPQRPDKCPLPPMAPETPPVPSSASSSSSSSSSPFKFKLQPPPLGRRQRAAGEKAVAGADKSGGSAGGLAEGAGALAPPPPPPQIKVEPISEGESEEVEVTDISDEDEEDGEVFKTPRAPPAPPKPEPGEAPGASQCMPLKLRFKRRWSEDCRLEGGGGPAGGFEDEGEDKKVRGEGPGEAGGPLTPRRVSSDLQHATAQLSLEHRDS
# Method in brief: as §1
# [15] = target: T10, ETV3L (Homo sapiens, UniProt Q6ZN32 1-361)
# T10 sequence: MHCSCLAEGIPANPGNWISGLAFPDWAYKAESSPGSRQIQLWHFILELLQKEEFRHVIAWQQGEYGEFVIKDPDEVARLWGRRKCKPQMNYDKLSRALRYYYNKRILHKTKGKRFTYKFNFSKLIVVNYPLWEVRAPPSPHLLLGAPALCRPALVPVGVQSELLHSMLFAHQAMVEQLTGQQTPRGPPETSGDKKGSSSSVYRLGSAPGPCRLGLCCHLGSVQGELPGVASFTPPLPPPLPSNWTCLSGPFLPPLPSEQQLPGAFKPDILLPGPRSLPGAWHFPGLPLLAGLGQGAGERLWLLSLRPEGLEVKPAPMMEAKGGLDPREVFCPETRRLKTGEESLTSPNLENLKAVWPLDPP
# Method in brief: as §1
# [16] = target: T11, ETV7 (Homo sapiens, UniProt Q9Y603 1-341)
# T11 sequence: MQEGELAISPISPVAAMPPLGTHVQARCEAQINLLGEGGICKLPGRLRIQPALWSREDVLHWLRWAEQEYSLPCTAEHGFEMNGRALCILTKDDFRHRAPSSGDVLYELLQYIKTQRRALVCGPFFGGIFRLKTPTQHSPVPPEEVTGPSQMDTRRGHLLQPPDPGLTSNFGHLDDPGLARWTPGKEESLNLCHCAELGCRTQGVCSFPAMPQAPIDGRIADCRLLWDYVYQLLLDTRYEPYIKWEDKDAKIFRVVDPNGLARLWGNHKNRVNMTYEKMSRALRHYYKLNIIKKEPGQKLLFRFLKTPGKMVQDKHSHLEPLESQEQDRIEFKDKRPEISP
# Method in brief: as §1
# [17] = target: T12, ETV3 (Homo sapiens, UniProt P41162-2 1-143)
# T12 sequence: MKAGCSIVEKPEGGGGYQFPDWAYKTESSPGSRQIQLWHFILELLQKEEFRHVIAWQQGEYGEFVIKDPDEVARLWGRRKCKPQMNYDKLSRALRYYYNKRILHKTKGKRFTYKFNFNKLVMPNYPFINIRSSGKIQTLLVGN
# Method in brief: as §1
# [18] = target: ETV6 (Homo sapiens, UniProt P41212 1-452)
# Method in brief: as §1
# Sequence of SPIB (Q01892 whole entry): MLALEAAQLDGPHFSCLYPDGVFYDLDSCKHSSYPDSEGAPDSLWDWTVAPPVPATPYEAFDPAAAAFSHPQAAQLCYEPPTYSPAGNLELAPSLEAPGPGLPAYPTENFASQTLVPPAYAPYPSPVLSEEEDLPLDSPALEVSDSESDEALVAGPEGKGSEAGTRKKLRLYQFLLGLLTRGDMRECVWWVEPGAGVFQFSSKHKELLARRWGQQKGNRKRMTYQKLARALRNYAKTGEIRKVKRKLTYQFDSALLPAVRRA
# Sequence of ELF1 (P32519 whole entry): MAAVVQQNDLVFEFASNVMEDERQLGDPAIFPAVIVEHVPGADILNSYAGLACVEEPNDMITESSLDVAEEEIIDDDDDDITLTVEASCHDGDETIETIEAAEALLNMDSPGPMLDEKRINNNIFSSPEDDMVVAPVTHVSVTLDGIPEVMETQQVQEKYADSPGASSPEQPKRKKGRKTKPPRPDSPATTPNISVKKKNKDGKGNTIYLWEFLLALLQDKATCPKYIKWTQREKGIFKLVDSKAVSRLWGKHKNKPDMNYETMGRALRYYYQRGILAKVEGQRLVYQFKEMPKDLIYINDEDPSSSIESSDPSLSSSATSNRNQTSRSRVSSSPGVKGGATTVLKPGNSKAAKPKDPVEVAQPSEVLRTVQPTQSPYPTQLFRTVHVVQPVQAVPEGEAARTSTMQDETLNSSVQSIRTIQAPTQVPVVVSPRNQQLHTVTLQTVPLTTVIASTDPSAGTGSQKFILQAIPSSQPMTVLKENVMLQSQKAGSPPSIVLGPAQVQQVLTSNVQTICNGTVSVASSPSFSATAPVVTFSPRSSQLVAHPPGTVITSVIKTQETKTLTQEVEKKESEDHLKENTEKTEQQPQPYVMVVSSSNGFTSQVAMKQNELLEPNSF
# Sequence of ETV1 (P50549 whole entry): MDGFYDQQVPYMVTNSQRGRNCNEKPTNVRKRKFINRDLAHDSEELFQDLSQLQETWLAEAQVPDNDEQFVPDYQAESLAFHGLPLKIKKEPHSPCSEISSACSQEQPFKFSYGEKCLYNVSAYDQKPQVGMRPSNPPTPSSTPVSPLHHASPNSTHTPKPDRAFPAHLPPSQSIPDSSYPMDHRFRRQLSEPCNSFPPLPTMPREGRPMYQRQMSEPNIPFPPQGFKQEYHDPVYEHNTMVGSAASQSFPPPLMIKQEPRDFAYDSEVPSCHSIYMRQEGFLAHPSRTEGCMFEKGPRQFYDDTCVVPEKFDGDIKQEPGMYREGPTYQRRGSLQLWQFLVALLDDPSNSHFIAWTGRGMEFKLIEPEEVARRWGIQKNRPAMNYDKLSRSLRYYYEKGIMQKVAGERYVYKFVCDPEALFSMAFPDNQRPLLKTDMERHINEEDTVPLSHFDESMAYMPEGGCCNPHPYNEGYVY
# Sequence of ELF4 (Q99607 whole entry): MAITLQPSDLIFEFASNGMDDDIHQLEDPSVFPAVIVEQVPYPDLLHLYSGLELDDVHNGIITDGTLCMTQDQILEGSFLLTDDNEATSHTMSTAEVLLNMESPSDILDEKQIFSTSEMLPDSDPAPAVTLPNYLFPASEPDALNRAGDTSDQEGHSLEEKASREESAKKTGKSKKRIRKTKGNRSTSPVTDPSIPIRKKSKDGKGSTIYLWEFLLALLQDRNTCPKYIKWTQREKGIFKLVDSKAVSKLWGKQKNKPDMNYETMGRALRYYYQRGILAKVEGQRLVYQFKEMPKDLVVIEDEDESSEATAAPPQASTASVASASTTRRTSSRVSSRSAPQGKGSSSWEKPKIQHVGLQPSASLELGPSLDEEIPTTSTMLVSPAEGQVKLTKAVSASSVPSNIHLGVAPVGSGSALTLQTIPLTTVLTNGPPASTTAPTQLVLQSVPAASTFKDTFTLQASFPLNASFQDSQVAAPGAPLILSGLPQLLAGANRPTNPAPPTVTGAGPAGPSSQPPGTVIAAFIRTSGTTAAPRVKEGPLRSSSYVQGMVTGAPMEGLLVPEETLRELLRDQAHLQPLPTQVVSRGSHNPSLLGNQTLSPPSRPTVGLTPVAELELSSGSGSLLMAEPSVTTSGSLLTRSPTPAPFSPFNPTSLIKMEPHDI
# Sequence of ETV6 (P41212 whole entry): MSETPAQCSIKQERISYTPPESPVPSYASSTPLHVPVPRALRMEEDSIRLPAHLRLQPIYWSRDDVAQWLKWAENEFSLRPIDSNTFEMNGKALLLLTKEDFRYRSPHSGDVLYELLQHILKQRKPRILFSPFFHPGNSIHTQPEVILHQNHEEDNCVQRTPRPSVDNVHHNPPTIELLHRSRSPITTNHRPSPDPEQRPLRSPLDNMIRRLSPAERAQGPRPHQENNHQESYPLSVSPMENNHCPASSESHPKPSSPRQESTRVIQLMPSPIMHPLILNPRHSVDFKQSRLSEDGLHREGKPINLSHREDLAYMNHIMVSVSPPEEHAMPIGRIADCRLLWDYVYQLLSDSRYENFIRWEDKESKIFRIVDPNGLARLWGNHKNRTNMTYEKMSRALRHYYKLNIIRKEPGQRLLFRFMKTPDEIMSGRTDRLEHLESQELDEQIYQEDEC
sequence,measurement,setting,value
AGTGCA,binding signal,[1],"1.1 fold enrichment (6-mer frequency, TF over GST control)"
same,binding signal,[2],"1.1 fold enrichment (6-mer frequency, TF over GST control)"
same,binding signal,[3],"1.07 fold enrichment (6-mer frequency, TF over GST control)"
same,binding signal,[4],"1.07 fold enrichment (6-mer frequency, TF over GST control)"
same,binding signal,[5],"1.09 fold enrichment (6-mer frequency, TF over GST control)"
same,binding signal,[6],"1.47 fold enrichment (6-mer frequency, TF over GST control)"
same,binding signal,[7],"1.08 fold enrichment (6-mer frequency, TF over GST control)"
same,binding signal,[8],"1.13 fold enrichment (6-mer frequency, TF over GST control)"
same,binding signal,[9],"1.21 fold enrichment (6-mer frequency, TF over GST control)"
same,binding signal,[10],"1.03 fold enrichment (6-mer frequency, TF over GST control)"
same,binding signal,[11],"1.04 fold enrichment (6-mer frequency, TF over GST control)"
same,binding signal,[12],"1.16 fold enrichment (6-mer frequency, TF over GST control)"
same,binding signal,[13],"1.11 fold enrichment (6-mer frequency, TF over GST control)"
same,binding signal,[14],"1.12 fold enrichment (6-mer frequency, TF over GST control)"
same,binding signal,[15],"1.03 fold enrichment (6-mer frequency, TF over GST control)"
same,binding signal,[16],"1.18 fold enrichment (6-mer frequency, TF over GST control)"
same,binding signal,[17],"1.05 fold enrichment (6-mer frequency, TF over GST control)"
same,binding signal,[18],"1.16 fold enrichment (6-mer frequency, TF over GST control)"
